This is an account of results in PubChem BioAssay.

Assay [1] has as its system Human papillomavirus type 1a protein E7 (residues 44-93). The assay can be described thus: small molecules binding HPV E7 44-93 – biochemical, small-molecule microarray, residues 44-93, 635 nm fluorescence, primary screen (AID 1108).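 Note: E7 fragment applied at 1 µg/mL in TBST for 1 h at 4 C; score combines spot fluorescence with its signal to noise ratio.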 Conditions: fluorescence 635 nm, higher = more signal.
The nature of assay [2]: hepatitis C replication reporter changes, two-sided – Huh7 cells, luciferase reporter, HCV replication inhibitor project, primary screen (AID 1109).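 Note: huh7 hepatoma cells harbouring a luciferase neomycin HCV replicon reporter; luciferase luminescence as measure of HCV replicon replication; test concentration not given here.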 Conditions: Huh7 HCV replicon luciferase reporter, 48 h; higher = more signal.
In assay [3] the target is Left-right determination factor 2 (Homo sapiens) (UniProt O00292). Description: small molecules binding LEFTY2 protein – biochemical, small-molecule microarray, 635 nm fluorescence scan, primary screen (AID 1110). Conditions: higher = more signal.
Left-right determination factor 2 (Homo sapiens), sequence (O00292 whole entry, looked up): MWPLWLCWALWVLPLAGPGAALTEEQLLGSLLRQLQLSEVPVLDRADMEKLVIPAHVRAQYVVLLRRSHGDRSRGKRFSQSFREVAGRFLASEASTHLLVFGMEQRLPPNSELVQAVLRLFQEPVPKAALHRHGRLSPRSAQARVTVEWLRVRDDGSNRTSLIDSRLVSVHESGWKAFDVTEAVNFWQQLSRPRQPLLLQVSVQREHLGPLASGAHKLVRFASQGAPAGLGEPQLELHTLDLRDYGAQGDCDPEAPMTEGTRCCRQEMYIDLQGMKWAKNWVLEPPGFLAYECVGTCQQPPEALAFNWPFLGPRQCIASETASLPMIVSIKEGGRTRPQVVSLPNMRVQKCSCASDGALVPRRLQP
Assay [4] has as its target Calmodulin-1 (Homo sapiens) (UniProt P0DP23). The assay can be described thus: small molecules binding calmodulin-1 with EGTA – biochemical, small-molecule microarray, Cy5-labelled CALM1, profiling panel (AID 1111).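 Note: labelled calmodulin applied in Tris saline Tween buffer holding calcium plus EGTA and DTT.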 Conditions: Cy5-CALM1 binding fluorescence, higher = more signal.
The target is the same in assay [5]. The assay can be described thus: small molecules binding Ca-loaded calmodulin-1 – biochemical, small-molecule microarray, Cy5-labelled CALM1, plus calcium, artefact control for SMM control-protein annotation, profiling panel (AID 1112).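 Note: score merges spot fluorescence with signal to noise from triplicate slides.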 Conditions: Cy5-CALM1 binding fluorescence, higher = more signal.
Assay [6] in a line: probe aWnt5a binding to arrayed compounds – biochemical, biotinylated probe, 635/667 nm fluorescence, primary screen (AID 1113).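 Note: score merges 667 nm fluorescence intensity with signal-to-noise per printed feature.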 Conditions: small-molecule microarray, higher = more signal.
Assay [7] is described as follows: probe aShh binding to arrayed compounds – biochemical, biotinylated probe, 635/667 nm fluorescence, primary screen (AID 1114).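 Note: probe is biotin-labelled aShh protein from a stem cell growth factor screen; measures binding of labelled protein to compounds printed on the slide; score merges feature fluorescence at 667 nm with signal-to-noise.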 Conditions: small-molecule microarray, higher = more signal.
Assay [8] in a line: probe aNog binding to arrayed compounds – biochemical, biotinylated probe, 635/667 nm fluorescence, primary screen (AID 1115).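 Note: probe is biotinylated aNog protein used at 0.15 µg/mL for 1 h at 4 C; z-score combines 667 nm fluorescence of each spot with its signal to noise.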 Conditions: small-molecule microarray, higher = more signal.
The target in assay [9] is Torsin-1A-interacting protein 1 (Homo sapiens) (UniProt Q5JTV8). The assay can be described thus: compound microarray binding of lysate hLAP1 – cell lysate, small-molecule microarray, COS7 lysate, 635/667 nm fluorescence, primary screen (AID 1116). Conditions: 635 nm fluorescence, higher = more signal.
Torsin-1A-interacting protein 1 (Homo sapiens), sequence (Q5JTV8 whole entry, looked up): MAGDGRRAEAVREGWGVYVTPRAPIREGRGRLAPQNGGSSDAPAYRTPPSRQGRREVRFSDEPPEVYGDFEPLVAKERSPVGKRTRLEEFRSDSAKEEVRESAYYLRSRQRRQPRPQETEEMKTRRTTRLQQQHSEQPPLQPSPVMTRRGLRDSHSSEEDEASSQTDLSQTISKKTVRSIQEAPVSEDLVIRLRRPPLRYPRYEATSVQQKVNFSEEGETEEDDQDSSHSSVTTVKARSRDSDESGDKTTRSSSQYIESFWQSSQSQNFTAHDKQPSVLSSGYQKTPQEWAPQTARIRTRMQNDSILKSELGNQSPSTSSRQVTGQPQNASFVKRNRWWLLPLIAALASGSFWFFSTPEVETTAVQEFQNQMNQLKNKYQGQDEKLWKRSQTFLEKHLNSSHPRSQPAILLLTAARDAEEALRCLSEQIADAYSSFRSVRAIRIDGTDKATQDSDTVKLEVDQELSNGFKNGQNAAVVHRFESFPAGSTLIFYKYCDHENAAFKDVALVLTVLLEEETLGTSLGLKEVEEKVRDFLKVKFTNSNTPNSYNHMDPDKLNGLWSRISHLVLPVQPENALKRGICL
In assay [10] the target is Alpha-bungarotoxin (Bungarus multicinctus) (UniProt P60615). Description: compounds binding labelled alpha-BTX control protein – biochemical, small-molecule microarray, Alexa647 label, 635/667 nm fluorescence, artefact control for SMM control protein annotation, profiling panel (AID 1117). Conditions: alpha-BTX-A647 binding fluorescence, higher = more signal.
Alpha-bungarotoxin (Bungarus multicinctus), sequence (P60615 whole entry, looked up): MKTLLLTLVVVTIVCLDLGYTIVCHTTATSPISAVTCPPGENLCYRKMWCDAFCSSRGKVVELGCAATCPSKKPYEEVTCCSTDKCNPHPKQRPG

As to `C=C(C)C1CCC(C(O)C2C=CC3C(=O)N(C)C(=O)C3N2N2CCCCC2)CC1` (stereo not given), the composite z-score worked out at 1.44 in [1]; 0.67 in [3]; 0.949 in [4]; 0.763 in [5]; 0.048 in assay [6]; 0.413 in assay [7]. Besides, the composite z-score turned out to be 0.751 in assay [8], 0.555 in assay [9] and 1.89 in assay [10]. In assay [2], this compound returned a z-score of -0.385.

Turning to `COC(=O)c1c(CC[C@@H](CO)NC(=O)N[C@H](Cn2cc(C3(O)CCCCC3)nn2)C(C)C)oc(C(C)=O)c1C(=O)OC`, the composite z-score in assay [1] was 1.01; in [3], 0.724; in [4] it was 0.169; in assay [5], -0.715; in assay [6], 0.002; in assay [7], 0.151. Further, the composite z-score in [8] came to 0.141; in [9] it was 0.748; in [10], 1.65. In assay [2], the z-score is -0.415.

Consider `COc1ccccc1CN1C(=O)c2ccccc2[C@@]2(Cc3ccccc3N(CC(F)(F)F)C2=O)[C@@H]1c1ccc(CO)cc1`, for which the composite z-score was 0.802 in assay [1]; 0.244 in [3]; -0.504 in [4]; -0.723 in [5]; 0.13 in [6]; -0.308 in assay [7]. In addition, the composite z-score in assay [8] was 1.68; in assay [9], -0.0328; in [10], 0.118. Further, in assay [2], the z-score is -0.521.

`[N-]=[N+]=NCc1ccccc1C[C@@]1(C(=O)N2CCOCC2)N=C(c2ccc(OCCCO)cc2)O[C@@H]1c1ccccc1`: the composite z-score was 1.45 in assay [1]; 0.285 in assay [3]; 1.83 in assay [4]; 0.997 in assay [5]; 0.0597 in [6]; 0.412 in assay [7]. The results for the composite z-score in assay [8], in [9] and in [10] were -0.549, 2.09 and 0.916, respectively. For the same compound, the z-score in [2] is -3.27.

Regarding `NCCCCCCNC(=O)[C@@H]1C[C@@H]2C(=O)N[C@@H](CCCCN)C(=O)N2[C@@H]1c1cccc(OCCO)c1`, the composite z-score in [1] was found to be 1.32; in assay [3] it was 1.1; in assay [4], 1.02; in assay [5], 1.2; in assay [6], 0.188; in assay [7] it was 1.05. Besides, the figures for the composite z-score in assay [8], in assay [9] and in assay [10] were 2.03, 0.882 and 0.933, respectively. Also, the z-score in assay [2] was -0.661.

`O=C(N1CCCCC1)[C@@]1(CCS(=O)(=O)c2ccccc2)COC(c2ccc(OCCCO)cc2)=N1`: the composite z-score in [1] is 0.517; in [3], -0.0902; in [4], 0.695; in [5] it was -0.438; in assay [6], 0.0374; in assay [7], -0.0064. The composite z-score in [8] was -0.489; in assay [9], 1.51; in assay [10], 0.632. This compound gave a z-score in [2] of -0.98.

Consider `C=C(COC)C(=O)CC[C@@H](OC(=O)c1cccnc1)c1ccc(OCCO)cc1`, for which the composite z-score in assay [1] is 0.757; in assay [3], 0.659; in [4], -0.299; in assay [5], -0.804; in assay [6] it was -0.0944; in assay [7] it was -0.237. In addition, the values for the composite z-score in assay [8], in [9] and in [10] were 0.678, 0.975 and 0.661, respectively. This compound also returned a z-score in [2] of -2.9.

Consider `CCOc1cc(C(O)C2C=CC3C(=O)N(C)C(=O)C3N2Nc2ccccc2)ccc1O` (stereo not given), for which the composite z-score is 1.24 in assay [1]; 0.0031 in [3]; 0.796 in assay [4]; -0.211 in assay [5]; -0.0165 in [6]; -0.155 in [7]. Further, the figures for the composite z-score in assay [8], in [9] and in [10] were -0.145, 1.92 and 0.848, respectively. The compound also had a z-score in assay [2] of -0.146.

As for `COC(=O)[C@@]1(Cc2ccccc2)[C@H]2c3cc(C(=O)N(C)C)n(CCN4CNCC4=O)c3C[C@H]2CN1C(=O)c1ccccc1`, the composite z-score was -0.5 in assay [1]; -1.47 in [3]; 2.98 in [4]; -2.29 in [5]; 0.401 in assay [6]; 0.0183 in assay [7]. In addition, the results for the composite z-score in [8], in [9] and in [10] were 1.99, 4.42 and 3.12, respectively. In addition, the z-score in assay [2] was 0.188.

Consider `CC(C)[Si](C#C[Si](C(C)C)(C(C)C)C(C)C)(O[C@H](C)c1cn([C@H](CO)Cc2ccccc2)nn1)C(C)C`, for which the composite z-score is 0.534 in assay [1]; 0.182 in assay [3]; -0.0641 in [4]; -0.393 in assay [5]; -0.0924 in assay [6]; -0.0977 in [7]. The values for the composite z-score in assay [8], in assay [9] and in assay [10] were -0.122, 0.227 and -0.0846, respectively. In assay [2], the z-score was -0.677.

Take `COCCOC(=O)N1C(=O)[C@@]2(c3cc(C#Cc4ccc(OC)cc4)ccc31)[C@H](C(=O)Nc1nc3ccccc3s1)[C@H]1C(=O)O[C@H](c3ccccc3)[C@H](c3ccccc3)N1[C@@H]2c1ccc(O)cc1`: the composite z-score is 1.38 in assay [1]; 0.631 in assay [3]; 0.876 in assay [4]; -0.138 in assay [5]; 0.0559 in assay [6]; 0.314 in [7]. Further, the composite z-score is -0.376 in assay [8], 0.37 in [9] and 1.34 in assay [10]. The compound further returned a z-score in assay [2] of -0.841.

In the case of `COC(=O)c1c(CC[C@@H](CO)NC(=O)N2CCC[C@H]2Cn2cc(Cc3ccccc3)nn2)oc(C(C)=O)c1C(=O)OC`, the composite z-score was 0.916 in [1]; -0.0041 in [3]; -0.128 in [4]; -0.658 in assay [5]; -0.0778 in assay [6]; -0.167 in assay [7]. For the same compound, the composite z-score in [8] is 0.113; in assay [9] it was 0.0411; in assay [10] it was 0.17. In assay [2], this compound registered a z-score of 0.139.

`C=CCNC(=O)[C@H]1[C@@H]2C(=O)O[C@@H](c3ccccc3)[C@@H](c3ccccc3)N2[C@@H](c2ccc(O)cc2)[C@]12C(=O)N(C(=O)OCCOC)c1ccccc12`: the composite z-score in assay [1] was 1.42; in assay [3], 0.18; in assay [4], 0.763; in assay [5] it was -0.0816; in [6], -0.0573; in assay [7], -0.331. For the same compound, the figures for the composite z-score in assay [8], in assay [9] and in assay [10] were -0.206, 0.793 and 0.712, respectively. For the same compound, in assay [2], the z-score was -0.585.

In the case of `C=C(C)c1cc2c(c(CCCCCC)n1)[Si](C(C)C)(C(C)C)OC2`, the composite z-score was -1.01 in assay [1]; -1.08 in assay [3]; -0.689 in assay [4]; 0.603 in assay [5]; -0.145 in [6]; -0.123 in assay [7]. The composite z-score in [8] is -0.295; in assay [9], -1.07; in [10], -0.676. Also, the z-score in assay [2] is -0.35.

In the case of `Cc1cc(C)c(C(O)C2C=CC3C(=O)NC(=O)C3N2Nc2ccc(Cl)cc2Cl)c(C)c1` (stereo not given), the composite z-score in assay [1] amounted to 1.4; in assay [3], 0.105; in assay [4] it was 2.18; in [5], 0.954; in assay [6], 0.0489; in assay [7], 0.171. Moreover, the composite z-score in assay [8] was 1.92; in assay [9], 1.78; in assay [10], 1. For the same compound, the z-score in assay [2] was -0.293.

With `CC(CO)N1C(=O)[C@@H]2[C@H]3C(=O)OCC=C[C@H]3OC23C=CCN(Cc2ccccc2)C(=O)[C@@H]13` (stereo not given in full), the composite z-score is -1.13 in assay [1]; -0.509 in assay [3]; -0.216 in [4]; -0.324 in [5]; 0.206 in [6]; -0.211 in assay [7]. The composite z-score is -0.273 in [8], -0.5 in [9] and -0.221 in [10]. In addition, the z-score in [2] was -0.254.

With `CCC(CC)C(O)C1C=CC2C(=O)N(c3ccccc3)C(=O)C2N1Nc1ccc(C(C)C)cc1` (stereo not given), the composite z-score in assay [1] is 1.28; in assay [3], -0.0146; in [4], 1.04; in assay [5], 0.419; in [6], -0.0643; in assay [7] it was 0.698. In addition, the composite z-score in [8] was 0.967; in assay [9] it was 1.23; in assay [10], 1.27. In assay [2], this compound registered a z-score of -0.652.
